Structures are written as SMILES. Inconclusive results are not listed. Values without a mark were called inactive. Active and inactive are the calls of the source. Unless noted, calls follow the shape of the dose curve; as a rule, active = well fitted curve in the direction sought with a large enough effect; inconclusive = small, poorly fitted or top-dose-only effect, or another doubt; inactive = no such curve, though single readings can be large; an effect the other way counts as inactive or inconclusive.

A short description of the first experiment: qHTS for differential inhibitors of proliferation of Plasmodium falciparum line Dd2 (AID 1882). Also: nearly all actives have a fitted effect of over 65% in size. Also: potency is read from the fitted curve at half-maximal effect.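 As to activity change, negative = inhibition: compound exposure of 72 h on infected erythrocytes; plate controls were DMSO vehicle for no effect and 0.29 µM artemisinin for full effect.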 The settings on record: Potency: Plasmodium falciparum Dd2 proliferation inhibition; series mostly up to 28.7 µM; activity change, negative = inhibition: at the top concentration. Put shortly:
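RBC culture, 0.3% parasitemia / 2.5% Hct final; cpd added by pin tool in DMSO; 72 h, 37 C, 5% CO2; lysis buffer + SYBR Green I, o/n RT dark; FI 485/535; norm. to artemisinin 0.29 uM and DMSO.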
(Quantitative high-throughput screening tests each substance at several concentrations.)
Take `CC1=C(C(=O)O)N2C(=O)[C@@H](NC(=O)C(N)c3ccccc3)[C@H]2SC1` (some centres not stated): the “activity change, negative = inhibition” value is -7.13%.

Take `CC(C)NCC(O)c1ccc(NS(C)(=O)=O)cc1` (configuration not stated): the “activity change, negative = inhibition” value was 0.694%.

With `CCN(CC)CC#CCOC(=O)C(O)(c1ccccc1)C1CCCCC1` (configuration not stated), the Potency was 8.91 µM (active).

`CC(C)(C)NC(=O)[C@H]1CC[C@H]2[C@@H]3CC[C@H]4NC(=O)C=C[C@]4(C)[C@H]3CC[C@]12C`: the “activity change, negative = inhibition” value was -23.9%.

`CCCCS(=N)(=O)CCC(N)C(=O)O` (configuration not stated): the “activity change, negative = inhibition” value is -27.4%.

`O=C(O)C1CCCN(CCC=C(c2ccccc2)c2ccccc2)C1` (configuration not stated): the “activity change, negative = inhibition” value is 1.82%.

On to `Nc1nc(N)c2nc(CNc3ccc(C(=O)NC(CCC(=O)O)C(=O)O)cc3)cnc2n1` (configuration not stated), for which the “activity change, negative = inhibition” value is -14.2%.

Take `NC(=O)c1cccc(N)c1`: the “activity change, negative = inhibition” value is 0.248%.

In the case of `CCN1CCCC1CNC(=O)c1cc(S(N)(=O)=O)ccc1OC` (configuration not stated), the “activity change, negative = inhibition” value was -1.21%.

Another experiment in a line: qHTS for differential inhibitors of proliferation of Plasmodium falciparum line W2 (AID 1883).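 Also: parasites grown with compound for 72 h before lysis and staining.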 Also: potency is read from the fitted curve at half-maximal effect.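 As to activity change, negative = inhibition: 0% = vehicle wells and -100% = control inhibitor wells.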 To be noted: Potency: Plasmodium falciparum W2 proliferation inhibition; series mostly up to 28.7 µM; activity change, negative = inhibition: at the top concentration.
With `CC1=C(C(=O)O)N2C(=O)[C@@H](NC(=O)C(N)c3ccccc3)[C@H]2SC1` (some centres not stated), the “activity change, negative = inhibition” value was -22.4%.

For the molecule `CCN(CC)CC#CCOC(=O)C(O)(c1ccccc1)C1CCCCC1` (configuration not stated), the Potency was 2.24 µM (active).

As for `CC(C)(C)NC(=O)[C@H]1CC[C@H]2[C@@H]3CC[C@H]4NC(=O)C=C[C@]4(C)[C@H]3CC[C@]12C`, the Potency was 10 µM (active).

With `O=C(O)C1CCCN(CCC=C(c2ccccc2)c2ccccc2)C1` (configuration not stated), the “activity change, negative = inhibition” value is -19.7%.

For the molecule `Nc1nc(N)c2nc(CNc3ccc(C(=O)NC(CCC(=O)O)C(=O)O)cc3)cnc2n1` (configuration not stated), the “activity change, negative = inhibition” value is -7.42%.

On to `NC(=O)c1cccc(N)c1`, for which the “activity change, negative = inhibition” value was -7.11%.

As for `COc1cc2ncnc(Nc3cccc(Cl)c3)c2cc1OC`, the Potency was 7.94 µM (active).

`CCN1CCCC1CNC(=O)c1cc(S(N)(=O)=O)ccc1OC` (configuration not stated): the “activity change, negative = inhibition” value was -7.11%.

Regarding `OCc1ccc(-c2nn(Cc3ccccc3)c3ccccc23)o1`, the Potency is 8.91 µM (active).

Take `Cc1ccc(S(=O)(=O)N[C@@H](Cc2ccccc2)C(=O)CCl)cc1`: the Potency is 11.2 µM (active).

The nature of the next experiment: qHTS for differential inhibitors of proliferation of Plasmodium falciparum line HB3 (AID 1886).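 Also: parasites grown with compound for 72 h before SYBR Green readout.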 Also: potency is read from the fitted curve at half-maximal effect.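 As to activity change, negative = inhibition: plate controls were vehicle for no effect and reference inhibitor for full effect.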 The settings on record: Potency: Plasmodium falciparum HB3 proliferation inhibition; series mostly up to 28.7 µM; activity change, negative = inhibition: at the top concentration.
For the molecule `CC1=C(C(=O)O)N2C(=O)[C@@H](NC(=O)C(N)c3ccccc3)[C@H]2SC1` (some centres not stated), the “activity change, negative = inhibition” value is -4.34%.

In the case of `CC(C)NCC(O)c1ccc(NS(C)(=O)=O)cc1` (configuration not stated), the “activity change, negative = inhibition” value was 0.0576%.

As for `CCN(CC)CC#CCOC(=O)C(O)(c1ccccc1)C1CCCCC1` (configuration not stated), the Potency is 8.91 µM (active).

On to `CCCCS(=N)(=O)CCC(N)C(=O)O` (configuration not stated), for which the “activity change, negative = inhibition” value was -21.6%.

In the case of `O=C(O)C1CCCN(CCC=C(c2ccccc2)c2ccccc2)C1` (configuration not stated), the “activity change, negative = inhibition” value is -13.3%.

In the case of `Nc1nc(N)c2nc(CNc3ccc(C(=O)NC(CCC(=O)O)C(=O)O)cc3)cnc2n1` (configuration not stated), the “activity change, negative = inhibition” value was -10.2%.

In the case of `NC(=O)c1cccc(N)c1`, the “activity change, negative = inhibition” value is -5.3%.

Regarding `COc1cc2ncnc(Nc3cccc(Cl)c3)c2cc1OC`, the Potency was 10 µM (active).

`CCN1CCCC1CNC(=O)c1cc(S(N)(=O)=O)ccc1OC` (configuration not stated): the “activity change, negative = inhibition” value was -1.18%.

For the molecule `Cc1ccc(S(=O)(=O)N[C@@H](Cc2ccccc2)C(=O)CCl)cc1`, the “activity change, negative = inhibition” value is -23.6%.

Another experiment is described as follows: qHTS Assay for Modulators of Human Peripheral Myelin Protein 22 (PMP22) Expression/Activity (AID 1967; active = well fitted curve in the direction sought with a large enough effect in the signal ratio; the % refers to the signal ratio;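 also: 0% = untreated cells and 100% end not stated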). The settings on record: Cell-based PMP22 reporter, dual-color luciferase ratio, 0% = compound-free control cells, mouse Pmp22 promoter in mouse Schwann cells; series mostly up to 115 µM; activity change (ratio): at the top concentration. Put shortly:
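Readout is the corrected green/red luminescence ratio after 24 h compound exposure, normalised to untreated cells (0%). Engineered MSC80 mouse Schwann cells express green luciferase from the mouse Pmp22 promoter and red luciferase from EF-alpha as internal control.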
For `CC1=C(C(=O)O)N2C(=O)[C@@H](NC(=O)C(N)c3ccccc3)[C@H]2SC1` (some centres not stated), the “activity change (ratio)” value was -0.0195%.

Turning to `CC(C)NCC(O)c1ccc(NS(C)(=O)=O)cc1` (configuration not stated), the “activity change (ratio)” value was 1.61%.

Consider `CCCCS(=N)(=O)CCC(N)C(=O)O` (configuration not stated), for which the “activity change (ratio)” value is 28.5%.

In the case of `O=C(O)C1CCCN(CCC=C(c2ccccc2)c2ccccc2)C1` (configuration not stated), the “activity change (ratio)” value was 0.946%.

As to `Nc1nc(N)c2nc(CNc3ccc(C(=O)NC(CCC(=O)O)C(=O)O)cc3)cnc2n1` (configuration not stated), the “activity change (ratio)” value was 3.92%.

Turning to `CCN1CCCC1CNC(=O)c1cc(S(N)(=O)=O)ccc1OC` (configuration not stated), the “activity change (ratio)” value is 15.7%.

A further experiment can be described thus: qHTS Assay for Identification of Small Molecule Inducers of Hypoxia Response (AID 2120; active = well fitted curve in the direction sought with a large enough effect in the signal ratio, with a control signal flat, not every such curve was filed as active; the % refers to the signal ratio; also: 0% is about no effect). The settings on record: hypoxia response reporter cells, beta-lactamase ratio readout; series mostly up to 104 µM; activation: at the top concentration. The method in brief:
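HRE-bla ME-180, 2500 cells/well, 0.5% dialyzed FBS medium; cpd titration, 17 h 37 degrees C; CCF4 2.5 h RT; Ex 405, Em 460/530 ratio -> %Activity, AC50.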
In the case of `N=C(N)c1ccc(OCCCCCOc2ccc(C(=N)N)cc2)cc1`, the “activation” value is 0.581%.

Consider `NC(N)=NC(N)=NCCc1ccccc1`, for which the “activation” value was 2.12%.

For `COc1ccc2cc3[n+](cc2c1OC)CCc1cc2c(cc1-3)OCO2`, the “activation” value is 2.51%.

As to `Cc1noc(NS(=O)(=O)c2ccc(N)cc2)c1C`, the “activation” value was 0.302%.

As for `O=C(O)c1cc(=O)[nH]c(=O)[nH]1`, the “activation” value is 0.244%.

Consider `CC(=O)Oc1ccccc1C(=O)Nc1ncc([N+](=O)[O-])s1`, for which the “activation” value is 2.2%.

For the molecule `Cc1ccnc2c1NC(=O)c1cccnc1N2C1CC1`, the “activation” value is 0.121%.

The record behind these values is PubChem BioAssay (NCATS).
